Compound activity (PubChem)
Most compounds without a hit are left out; they make up all but 8.3% or so of the library.
FBPA Giardia inh = inhibitors of Giardia lamblia fructose-1,6-bisphosphate aldolase; purified Giardia FBPA; AID 2451; Potency, µM (top dose mostly 59.6 µM), for inactives: at the top dose activity, negative = inhibition, actives largely listed as inhibitors; 290,000 tested, 0.71% active; A8B2U2; note: potency is the fitted concentration of half-maximal effect; nearly all actives have a fitted effect of over 55% in size
Target sequence (A8B2U2 whole entry, looked up): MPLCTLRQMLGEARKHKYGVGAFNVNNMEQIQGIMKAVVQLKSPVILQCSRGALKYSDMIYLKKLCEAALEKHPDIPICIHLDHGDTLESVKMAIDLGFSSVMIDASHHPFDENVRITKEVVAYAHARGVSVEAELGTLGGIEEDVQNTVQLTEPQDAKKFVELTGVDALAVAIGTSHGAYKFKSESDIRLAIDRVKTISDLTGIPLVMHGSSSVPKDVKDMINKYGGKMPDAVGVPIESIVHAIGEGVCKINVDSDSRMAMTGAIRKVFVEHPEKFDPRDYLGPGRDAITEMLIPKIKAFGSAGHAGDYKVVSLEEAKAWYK
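40 nM FBPA preincubated 10 min at RT with compound (up to 57.5 uM final), then substrate plus GAPDH/TPI/NAD/arsenate coupling and diaphorase/resazurin added. Fluorescence read after 20 min at RT, 525/598 nm.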
HCV inhibitor = HCV inhibition; Huh7.5.1 HCVcc-Cre infection, luciferase reporter, 44 h; Potency, µM (top dose mostly 41.8 µM), for inactives: at the top dose activity change, negative = inhibition, usual class: inhibitors; 340,000 tested, 3.4% active; note: potency is the fitted concentration of half-maximal effect
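Reporter virus HCVcc-Cre (~0.5 moi) infects cells exposed to compound; seeding density 1,000 cells/well with 4 h settling beforehand. Luminescence, 15 sec read, taken 44 h post-infection following a 15 min RT substrate incubation.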
FMDV antiviral = blocks foot and mouth disease virus. FMDV antiviral cell-based qHTS. Potency, µM (doses to about 57.9 µM), for inactives: top-dose activity change, negative = inhibition, hits mostly inhibitors. 410,000 tested, 1.2% active. AID 1159524; calls by dose curve; tested in HEK293T cells; note: read-out not given here; potency is the fitted concentration of half-maximal effect; nearly all actives have a fitted effect of over 45% in size
Lassa entry inh = Lassa virus entry inhibition. Lassa virus pseudotype entry inhibition, cell reporter. Potency, µM (highest dose often 37.9 µM), for the others: at the top dose activity change, negative = inhibition, actives largely listed as inhibitors. 300,000 tested, 1.2% active; calls by dose curve; tested in HEK293 cells; note: potency is the fitted concentration of half-maximal effect; nearly all actives have a fitted effect of over 50% in size
Marburg entry inh = blocks Marburg virus binding to or entry into cells; Potency, µM (titrated, usually from 37.8 µM), inactives show top-dose activity change, negative = inhibition, actives largely listed as inhibitors; 300,000 tested, 1.8% active; Marburg virus pseudotyped entry inhibition, cell reporter; AID 540276; calls by dose curve; tested in HEK293 cells; note: potency is the fitted concentration of half-maximal effect
HCMV antiviral = human cytomegalovirus inhibition | 410,000 tested, 4.5% active | activity change, negative = inhibition, % at 57.5 µM | HFF cells, HCMV-luciferase reporter, 72 h; stronger effect = lower value; in the data active = activity change below about -60%; inconclusive = no clear call, values can overlap the other calls; inactive = above about -39%
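Inhibition of viral replication was scored as loss of reporter luminescence in HFFs infected with HCMV-luciferase (MOI 1 PFU/cell) for 72 h; compounds tested at 2 doses, normalized to buffer and Salinomycin controls.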
* marks the source's active call; other numbers are inactive results; ! = not confirmed by another sample; [ ] = remark or other dose. Unless noted, calls come from the whole dose curve; as a rule, active = well fitted curve in the direction sought with a large enough effect; inconclusive = small, poorly fitted or top-dose-only effect, or another doubt; inactive = no such curve, though single readings can be large; an effect the other way counts as inactive or inconclusive. % is set by controls: 0 for no effect and ±100 for the full control effect.

Results for CN(Cc1ccc(F)cc1)C(=O)c1cccc(S(=O)(=O)N2CCN(Cc3ccccc3)CC2)c1 ?
HCV inhibitor: inconclusive; FMDV antiviral: inconclusive; Lassa entry inh: inconclusive; Marburg entry inh: inconclusive; HCMV antiviral: -35.7

Results for c1ccc(-c2ccncc2)cc1 ?
HCV inhibitor: -5.0%; FMDV antiviral: -9.9%; HCMV antiviral: -21.7

What do the screens show for `COc1ccc(C2C(CN3CCOCC3)C(=O)N2c2ccccc2)cc1` (centres undefined)?
FBPA Giardia inh: 5.6%; HCV inhibitor: 12.7%; FMDV antiviral: -12.9%; Lassa entry inh: inconclusive; Marburg entry inh: inconclusive; HCMV antiviral: -36.2

Results for C[C@H](CO)N1C[C@H](C)[C@@H](CN(C)C(=O)c2ccc3c(c2)OCO3)Oc2cc(/C=C/c3ccccc3)ccc2S1(=O)=O ?
FMDV antiviral: 33.4%; HCMV antiviral: -61.9*

Results for C[C@H]1C=CC(=O)O[C@H]1c1ccccc1 ?
FBPA Giardia inh: 4.2%; HCV inhibitor: 14.8%; FMDV antiviral: -27.9%; HCMV antiviral: -77.4*

What do the screens show for `CN(C)C(CNC(=O)c1ccc(-c2ccccc2)cc1)c1ccccc1` (centres undefined)?
FBPA Giardia inh: 4.0%; HCV inhibitor: inconclusive; FMDV antiviral: -6.5%; Lassa entry inh: -21.8%; Marburg entry inh: 11.2µM*; HCMV antiviral: -1.7

How did COc1ccccc1CNC(=O)Cn1c(=O)oc2cc(S(=O)(=O)N3CCCC3)ccc21 do in these assays?
FBPA Giardia inh: -2.3%; HCV inhibitor: -2.7%; FMDV antiviral: -22.4%; Lassa entry inh: -23.0%[46.1 µM]; Marburg entry inh: 1.3%[46.1 µM]; HCMV antiviral: -60.6*!

Results for Cc1ccccc1-c1nc(-c2ccc(NC(=O)c3cccs3)cc2)no1 ?
FBPA Giardia inh: 4.1%; HCV inhibitor: 14.1µM*; FMDV antiviral: -6.8%; Lassa entry inh: 2.9%; Marburg entry inh: inconclusive; HCMV antiviral: 14.2

What do the screens show for `Fc1ccc(N2CCN(c3nc(-c4ccco4)cc(C(F)(F)F)n3)CC2)cc1`?
FBPA Giardia inh: -1.6%; HCV inhibitor: inconclusive; FMDV antiviral: inconclusive; Lassa entry inh: -42.5%; Marburg entry inh: -24.1%; HCMV antiviral: -5.1

How did O=C(CCCOc1ccc(Cl)cc1Cl)Nc1ccccc1C(=O)O do in these assays?
FBPA Giardia inh: -0.1%; HCV inhibitor: 8.4%; FMDV antiviral: -13.7%; Lassa entry inh: inconclusive; Marburg entry inh: 3.16µM*; HCMV antiviral: -27.5

Results for CCCn1c(=N)n(CC(=O)c2ccc(Cl)cc2)c2ccccc21 ?
FBPA Giardia inh: -14.3%; HCV inhibitor: 12.6µM*; FMDV antiviral: 11.9%; Lassa entry inh: inconclusive; Marburg entry inh: inconclusive; HCMV antiviral: -83.3*

How did CCOC(=O)c1nc(Nc2cc(Cl)ccc2OC)c2ccccc2n1 do in these assays?
FBPA Giardia inh: 11.9%; HCV inhibitor: 12.6µM*; FMDV antiviral: -12.5%; HCMV antiviral: -69.8*

What do the screens show for `CCn1c(NC(=O)c2cccc(Cn3cc(Cl)cn3)c2)nc2ccccc21`?
FBPA Giardia inh: inconclusive; HCV inhibitor: 14.1µM*; FMDV antiviral: inconclusive; HCMV antiviral: -68.3*

What do the screens show for `CCOc1ccc(CCNC(=O)c2cc3cc4ccc(OC)cc4nc3s2)cc1OCC`?
FMDV antiviral: -18.7%; Lassa entry inh: -6.7%[46.1 µM]; Marburg entry inh: inconclusive; HCMV antiviral: -12.8

What do the screens show for `O=C(NN=C1C[C@@H](O)[C@H](O)[C@H]2[C@@H]3C(=O)N(C[C@@H]4CCCO4)C(=O)[C@@H]3CC[C@@H]12)OCc1ccccc1`?
Lassa entry inh: inconclusive; Marburg entry inh: -4.7%[14.2 µM]

How did S=C(N/N=C/c1ccccc1Cl)Nc1cccc(Cl)c1Cl do in these assays?
FBPA Giardia inh: 5.0%; HCV inhibitor: -26.5%; FMDV antiviral: -5.4%; HCMV antiviral: -65.2*

How did COc1ccc(-c2cc(C(F)(F)F)nc(S(=O)(=O)CCCC(=O)Nc3ccccc3C(F)(F)F)n2)cc1OC do in these assays?
FMDV antiviral: 22.4µM*; Lassa entry inh: 0.1%[46.1 µM]; Marburg entry inh: -19.4%[46.1 µM]; HCMV antiviral: -99.7*

How did CCOC(=O)CCC(NC(=O)CC(=O)NC(CCC(=O)OCC)C(=O)OCC)C(=O)OCC (centres undefined) do in these assays?
FBPA Giardia inh: -4.5%; HCV inhibitor: 9.1%; FMDV antiviral: 5.0%; HCMV antiviral: -95.7*

How did Nc1c(N(CCC2=CCCCC2)C(=O)COc2ccc(F)cc2Cl)c(=O)[nH]c(=O)n1Cc1ccccc1 do in these assays?
HCV inhibitor: inconclusive; FMDV antiviral: inconclusive; HCMV antiviral: -98.0*

Results for CCC(C(=O)NCCCN(CC)CC)n1ncn2c(cc3occc32)c1=O (centres undefined) ?
FMDV antiviral: -7.6%; Marburg entry inh: -26.3%[46.1 µM]; HCMV antiviral: -31.7

Results for CCCn1c(NCc2ccc3c(c2)OCO3)nc2ccccc21 ?
FBPA Giardia inh: 4.7%; HCV inhibitor: inconclusive; FMDV antiviral: 6.0%; Lassa entry inh: 8.7%; Marburg entry inh: 8.8%; HCMV antiviral: 61.6

How did CCC1CN(C(=O)N2CCC(C(=O)NCCCc3ccccc3)CC2)c2ccccc2O1 (centres undefined) do in these assays?
FMDV antiviral: inconclusive; Lassa entry inh: -27.1%[46.1 µM]; HCMV antiviral: 20.8

How did CCN(C(=O)CCN1C(=O)/C(=C/c2ccccc2)SC1=S)C1CCS(=O)(=O)C1 (centres undefined) do in these assays?
HCV inhibitor: inconclusive; FMDV antiviral: -26.6%; Lassa entry inh: inconclusive; Marburg entry inh: inconclusive; HCMV antiviral: -112.6*

Results for CC(=O)n1cc(N(C(=O)CCl)c2ccc(C)cc2)c2ccccc21 ?
FBPA Giardia inh: -1.0%; HCV inhibitor: 1.58µM*; FMDV antiviral: 14.1µM*; Lassa entry inh: inconclusive; Marburg entry inh: 7.08µM*; HCMV antiviral: -97.4*

What do the screens show for `O=C(O)CNC(=O)c1ccccc1I`?
FBPA Giardia inh: 1.2%; HCMV antiviral: 10.7

What do the screens show for `O=C(Cn1c(=O)oc2cc(S(=O)(=O)N3CCCC3)ccc21)Nc1ccc(F)cc1F`?
FMDV antiviral: 2.1%; Lassa entry inh: -8.3%[46.1 µM]; Marburg entry inh: -6.2%[46.1 µM]; HCMV antiviral: -8.7

How did COc1ccc(F)cc1S(=O)(=O)NCCc1csc2nc(-c3cccc(C)c3)nn12 do in these assays?
FMDV antiviral: 63.9%; Lassa entry inh: -3.0%[46.1 µM]; HCMV antiviral: 29.5

What do the screens show for `COC(=O)c1sc(=S)n(-c2cc(F)ccc2F)c1N`?
FBPA Giardia inh: -9.3%; HCV inhibitor: 3.6%; FMDV antiviral: -14.0%; Lassa entry inh: -6.3%; Marburg entry inh: -2.9%; HCMV antiviral: -105.9*

What do the screens show for `CC(=O)c1ccc(OCC(O)CN2CCN(CCN3C(=O)c4cccc5cccc(c45)C3=O)CC2)cc1` (centres undefined)?
FBPA Giardia inh: -18.6%; HCV inhibitor: inconclusive; FMDV antiviral: inconclusive; Lassa entry inh: inconclusive; Marburg entry inh: inconclusive; HCMV antiviral: -84.3*
